Most compounds without a hit are left out; they make up all but 4.8% or so of the library.
DAX1 inh-1: DAX1 (NR0B1) inhibition, primary screen. AID 652010. inhibition, % at 6.8 µM. 370,000 tested, 1.1% active. HEK293T StAR-luciferase reporter, SF-1/DAX-1 repression relief;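 active = inhibition above the mean over all tested compounds plus 3 SD, cut at about 3.6% in these data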;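 note: higher inhibition means more luminescence from relief of DAX-1 repression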
ssDAF12 agonist: activators of S. stercoralis DAF-12 nuclear receptor; HEK293 ssDAF-12/GRIP1 lit1-tk-luc reporter, luminescence; % of 3 µM dafachronic acid response; activation, % at 6.8 µM; 370,000 tested, 1% active;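 active = activation above the mean over all tested compounds plus 3 SD, cut at about 0.9% in these data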
SMARCA2 act: increases SMARCA2 function in MMTV reporter cells; MG213 cells, MMTV-luciferase reporter, dexamethasone, overnight; 370,000 tested, 1% active; AID 652017; activation, % at 9.1 µM; in the data active = activation above about 7.8%
hgDAF12 agonist: agonists of H. glycines DAF-12 nuclear receptor | activation, % at 6.8 µM | 370,000 tested, 1.8% active | AID 687014 | HEK293 GAL4-hgDAF12 UAS-luciferase reporter, agonist luminescence; normalized to butyrate control;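 active = activation above a cutoff set at the mean of all screened compounds plus 3 SD, cut at about 10% in these data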
DAX1 inh-2: inhibits human nuclear receptor DAX1. P51843. HEK293 Gal4-DAX1 luciferase reporter, luminescence. inhibition, % at 6.75 µM. 340,000 tested, 0.99% active. AID 504766;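 active = inhibition above the mean over all tested compounds plus 3 SD, cut at about 4.2% in these data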;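 note: inhibition shows as a rise in luminescence from relieved DAX1 repression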
hcDAF-12 act: activates DAF-12 receptor from parasite H. contortus | 370,000 tested, 1.4% active | activation, % at 6.8 µM | HEK293 hcDAF-12 lit1-tk-luc reporter, luminescence; 0% DMSO, 100% Δ7-dafachronic acid | AID 652067;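 active = activation above the mean of all tested compounds plus 3 SD, cut at about 5.5% in these data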
DAX1 inh confirm: confirmation of human DAX1 (NR0B1) inhibitors; shares compounds with DAX1 inh-1; HEK293T StAR-promoter luciferase reporter, SF-1/DAX-1 repression; inhibition, % at 6.8 µM; 2,400 tested, 87% active; AID 652134;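 active = inhibition above the average of every tested compound plus 3 SD, cut at about 3.8% in these data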;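 note: active compounds raise luminescence by relieving repression of the StAR reporter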
Target sequence (P51843 whole entry, looked up): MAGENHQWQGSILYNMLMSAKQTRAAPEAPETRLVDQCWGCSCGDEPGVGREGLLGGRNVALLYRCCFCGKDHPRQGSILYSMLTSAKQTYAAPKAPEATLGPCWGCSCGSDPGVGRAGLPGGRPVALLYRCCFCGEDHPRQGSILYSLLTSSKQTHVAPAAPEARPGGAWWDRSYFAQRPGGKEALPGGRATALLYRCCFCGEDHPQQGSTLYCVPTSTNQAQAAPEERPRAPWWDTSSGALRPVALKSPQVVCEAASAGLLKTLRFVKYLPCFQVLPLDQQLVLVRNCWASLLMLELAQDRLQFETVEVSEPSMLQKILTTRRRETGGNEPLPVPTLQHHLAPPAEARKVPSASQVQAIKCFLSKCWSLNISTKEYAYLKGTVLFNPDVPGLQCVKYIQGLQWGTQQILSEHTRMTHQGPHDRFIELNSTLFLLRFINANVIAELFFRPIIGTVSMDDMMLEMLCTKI
SF1 mutant ctr: counter-screen for DAX1 inhibitors: nonselective inhibitors with SF-1 AF2 mutant; shares compounds with DAX1 inh-1; HEK293 StAR-luciferase, luminescence; inhibition, % at 6.8 µM; 2,400 tested, 78% active; AID 652136;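 active = inhibition above the mean of all tested compounds plus 3 SD, cut at about 3% in these data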
Hits are given with their value; n = inactive; x = no result shown.

SMILES	DAX1 inh-1	ssDAF12 agonist	SMARCA2 act	hgDAF12 agonist	DAX1 inh-2	hcDAF-12 act	DAX1 inh confirm	SF1 mutant ctr
Cn1c(CNc2nc3ccccc3n2CCN2CCCCC2)nc2ccccc21	n	n	n	n	n	n	x	x
O=C(NNC1=C(C(=O)C(F)(F)F)CCC1)c1cccnc1	n	n	n	n	n	n	x	x
Cc1ccc(S(=O)(=O)N(C)CC(=O)Nc2cc(C)ccn2)cc1	4.6	n	n	10	n	n	6.8	5.2
NC(=O)C1CCCN(C(=S)Nc2ccccc2)C1 (stereo unspecified)	n	n	n	n	n	n	x	x
Cc1ccc2oc(C(=O)N3CCCCCC3)c(C)c2c1	5.3	n	n	n	n	n	5.2	3.5
O=c1[nH]c(-c2cccnc2)nc2sc(-c3ccccc3)cc12	n	n	n	n	n	n	x	x
Cc1ccc(NC(=O)C/C(N)=N/OC(=O)Nc2cccc(C)c2)cc1	5.0	n	n	n	n	n	n	n
CCOC(=O)CCCNC(=O)OC1CC2CC1[C@H]1CCCCN1[C@H]2Cc1ccccc1 (stereo partly specified)	n	n	n	n	x	n	x	x
Cc1ccc(NC(=O)CSc2ccc(S(=O)(=O)N3CCCC3)cn2)cc1F	5.9	n	n	n	n	n	n	n
O=C(c1cccs1)N1CCN(C(=O)c2cn(-c3ccccc3)nc2-c2ccccc2)CC1	7.7	n	n	n	n	n	5.8	3.4
Cc1ccc(C(=O)O/N=C(\N)c2ccccn2)cc1	n	n	n	n	n	n	x	x
COC(=O)[C@]12C[C@H](CC(=O)N3CCSCC3)C(=O)N(Cc3ccco3)C1=C[C@H](COCc1ccccc1)O[C@@H]2C	n	n	n	n	x	n	x	x
O=c1c2ccccc2n(Cc2ccccc2)n1[C@@H](Cc1ccccc1)Cn1cc(C2CCCC2)nn1	n	n	n	n	x	n	x	x
Cc1ccc(C)c(OCc2cc(C(=O)N3CCN(C(=O)c4ccco4)CC3)no2)c1	6.4	n	n	n	n	n	6.2	4.1
CC1(C)Cc2cccc(OCC(=O)NCCc3ccccc3)c2O1	5.1	n	n	n	n	n	4.5	3.1
O=C(Nc1cccc(Cl)c1)N1CCc2ccccc2C1	n	n	n	n	n	n	x	x
C=CCSc1nc(C)c(CC(=O)OCCCC)c(=O)[nH]1	n	n	n	n	n	n	x	x
CC(C)C(OC(=O)C1=Cc2ccccc2OC1)C(=O)NCC1CCCO1 (stereo unspecified)	5.0	n	n	15	n	n	n	5.2
COc1ccc(OC)c(-c2nnc3n2N=C(c2ccc(OC)c(OC4CCOC4)c2)CS3)c1 (stereo unspecified)	4.9	n	n	n	n	n	19.4	n
COc1ccc(-c2csc(C)n2)cc1OC	n	n	n	n	n	n	x	x
COC(=O)[C@]12C[C@H](CC(=O)N3CCCCC3)C(=O)N(Cc3ccccc3)C1=C[C@H](C(C)C)O[C@@H]2C1CC1	n	n	n	n	x	n	x	x
COc1ccc2sc(NC(=O)c3ccco3)nc2c1	6.2	n	n	n	n	n	10	n
COc1cccc(NC(=O)c2sc3nc4n(c(=O)c3c2C)CCC4)c1	4.7	n	n	n	n	n	5.0	5.9
COc1ccc(N=C(C)C2=C(O)c3ccccc3C2=O)cc1	5.0	n	n	12	n	n	19	5.9
CCOc1ccc(-n2c(COc3ccc(Cl)cc3)nnc2SCC(=O)Nc2ccc(OCc3ccccc3)cc2)cc1	n	n	n	n	x	n	x	x
Cn1cc(Br)c(C(=O)Nc2c(F)c(F)c(F)c(F)c2F)n1	n	n	n	n	n	n	x	x

Screening results from PubChem BioAssay.
